Consider nine compounds from PubChem BioAssay (NCATS).

For assay [1], the target named is Guanine nucleotide-binding protein G(i) subunit alpha-1 (Homo sapiens) (UniProt P63096). The assay can be described thus: qHTS Assay for Inhibitors of RGS12 GoLoco Motif Activity (Green Fluorophore) (AID 879).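 Note: 0% = labeled peptide with Gαi1 and full inhibition = labeled peptide alone without protein; negative values mean loss of peptide binding seen as reduced polarization.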 The method in brief:
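Fluorescence polarization assay: 50 nM Gαi1 with 10 nM FITC-labeled RGS12 GoLoco peptide in 10 mM Tris pH 7.5, 150 mM NaCl, 0.1 mM GDP, 0.05% NP40, 10 min at room temperature with compound.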
On the technique in general: qHTS replaces the single test concentration by a dilution series.

In assay [2] the target is Cytochrome P450 3A4 (Homo sapiens) (UniProt P08684). The assay can be described thus: qHTS Assay for Inhibitors and Substrates of Cytochrome P450 3A4 (AID 884). Note: series mostly up to about 57 µM; % is set by controls: 0 for no effect and ±100 for the full control effect; nearly all actives have a fitted effect of over 50% in size. The method in brief: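 20 nM human CYP3A4 with 25 uM Luciferin-PPXE (at KM) in 200 mM KPO4, preincubated 10 min with compound; NADPH regeneration started a 60 min RT reaction. Luciferin detected by luminescence, normalized to 57 uM ketoconazole as full inhibition.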

Assay [3] concerns the target Muscarinic acetylcholine receptor M1 (Rattus norvegicus) (UniProt P08482). The assay can be described thus: qHTS Assay for Antagonists of Acetylcholine Muscarinic M1 Receptor: Kinetic Measurement of Intracellular Calcium Response (AID 943). Note: nearly all actives have a fitted effect of over 75% in size. Note: potency is the fitted concentration of half-maximal effect. An outline of the steps:
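Intracellular calcium flux, recorded with Fluo-4 in a kinetic plate reader, served as signal; the response to carbachol at EC80 (100 nM final) was taken as maximal over minimal fluorescence after a 10 min compound pre-incubation in rat M1-CHO cells.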

Assay [4] shares this target. Kind of assay: qHTS Assay for Antagonists of Acetylcholine Muscarinic M1 Receptor: Measurement of IP-One Response (AID 944). Note: nearly all actives have a fitted effect of over 75% in size. Note: potency is the fitted concentration of half-maximal effect. An outline of the steps:
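Steps: plate transfected CHO-M1 cells overnight; add test compound, 10 min; add carbachol (200 nM, EC80) in stimulation buffer with LiCl; incubate 30 min; add labelled IP1 tracer and anti-IP1 antibody in lysis buffer; read HTRF after 10 min.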

The target of assay [5] is Pyruvate kinase (Leishmania mexicana) (UniProt Q27686). Kind of assay: qHTS Validation Assay for Inhibitors of Leishmania Mexicana Pyruvate Kinase (AID 945).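 Note: 0% = DMSO only neutral control wells.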 The method in brief:
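Mutant LmPYK (E451W), 0.2 nM, plus 0.5 mM PEP and 0.1 mM ADP in 50 mM imidazole pH 7.2 containing 0.01% Tween 20 and 0.05% BSA. Incubated 1 h at room temperature; luminescence via PKLight, normalized to DMSO.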

Assay [6] concerns the target Cytochrome P450 2C9 (Homo sapiens) (UniProt P11712). Kind of assay: qHTS Assay for Inhibitors and Substrates of Cytochrome P450 2C9 (AID 883). Note: nearly all actives have a fitted effect of over 60% in size. Note: potency is the fitted concentration of half-maximal effect. The method in brief: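 10nM CYP2C9 + 100uM Luciferin-H (=KM), 25mM KPO4; cpd 10 min 37C; NADPH regen, 60 min 37C; stop/detect with P450 Glo-Buffer 20 min; luminescence. Norm. to 57uM sulphaphenazole as full inhibition.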
Assay [7] has as its target Cytochrome P450 2D6 (Homo sapiens) (UniProt P10635). The assay can be described thus: qHTS Assay for Inhibitors and Substrates of Cytochrome P450 2D6 (AID 891).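 Note: luciferin methyl ether substrate demethylated by CYP2D6 with NADPH regeneration; % is set by controls: 0 for no effect and ±100 for the full control effect; nearly all actives have a fitted effect of over 60% in size.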 An outline of the steps: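 Human CYP2D6 (5 nM) with 30 uM Luciferin-ME EGE (at Km) in 100 mM KPO4, compound preincubated 10 min, then NADPH regeneration system for 60 min at room temperature. Luciferin read by luminescence; normalized to 1.43 uM quinidine.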

Assay [8] is described as follows: Confirmation and Secondary Assay for Modulators of Hemoglobin Beta Chain Splicing at IVS2 654 locus (AID 910).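 Note: HeLa cells stably carrying EGFP split by mutant beta-globin IVS2-654 intron; % of control where 0% means no effect.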 An outline of the steps:
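HeLa cells stably expressing EGFP interrupted by β-globin IVS2-654 intron, seeded overnight in Opti-MEM/2% FCS, then treated 2 days at 37 °C. Restored splicing read as total peak GFP intensity per well by laser scanning cytometry (488 nm excitation, 500–520 nm emission); 500 nM antisense PNA as control.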

Assay [9] is described as follows: qHTS Assay for Identification of Small Molecule Agonists for Thrombopoietin (TPO) Signaling Pathway (AID 917). Note: % is set by controls: 0 for no effect and ±100 for the full control effect. The method in brief:
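Reporter: GpIIb promoter–luciferase in murine Ba/F3 expressing human TPO receptor. Pre-starved of IL-3 overnight; compounds with 26 pM TPO, 24 hrs, 37 C/5% CO2; luminescence read.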

The nature of assay [10]: Confirmation and Secondary Assay for Modulators of Hemoglobin Beta Chain Splicing at IVS2 705 locus (AID 930).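 Note: HeLa cells stably expressing the EGFP-705 splicing reporter; GFP fluorescence per well restored by corrected splicing of the IVS2-705 intron in EGFP; series mostly up to about 46 µM; % of control where 0% means no effect.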 An outline of the steps: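 Stable HeLa line with EGFP disrupted by mutant beta-globin intron 2 (705). Overnight attachment, then 2 days of compound at 37C, 5% CO2. Signal: peak GFP intensity summed over objects 5-250 µm.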
Assay [11] is described as follows: Cellular Toxicity (caspase-3) H-4-II-E (AID 663).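 Note: cells exposed to compound for 16 hr before readout; 0% = DMSO basal and 100% = 100 µM tamoxifen.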 An outline of the steps: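 Rat hepatoma H-4-II-E cells (1500/well) plated 5 hr, then exposed to compound titrations for 16 hr at 37 °C. Caspase-Glo 3/7 luminescence read after 20 min at RT; data normalized to DMSO and 100 uM tamoxifen, AC50 from Hill fits.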
Assay [12] is described as follows: Cellular Toxicity (caspase-3) Hek293 (AID 664).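 Note: cells exposed to compound for 16 h at 37 °C before readout.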 An outline of the steps: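 Activation of caspase-3/7 is measured as increased luminescence from cleaved peptide-aminoluciferin substrate in HEK293 cells treated 16 hours at 37 °C. AC50 values come from Hill-equation fits of concentration-response data.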
Assay [13] is described as follows: Cellular Toxicity (caspase-3) N2a (AID 665).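 Note: compound exposure lasted 16 h at 37 °C before readout.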 The method in brief: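 Plated mouse neuroblastoma N2a cells received titrated compounds for 16 h in complete medium. Caspase activity was then detected with a peptide-aminoluciferin luminescent reagent.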
Assay [14] is described as follows: Cellular Toxicity (caspase-3) NIH 3T3 (AID 666).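 Note: caspase signal read after 16 h compound exposure; 0% = DMSO basal and 100% = 100 µM tamoxifen stimulation.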 An outline of the steps:
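Concentration-response qHTS in NIH 3T3 mouse fibroblasts scores caspase-3/7 activation as rising luminescence after 16 hr compound exposure. Signals are scaled between DMSO-only and 100 uM tamoxifen.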

Assay [15] is described as follows: Cellular Toxicity (caspase-3) Renal Proximal Tubule (AID 667).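 Note: cells exposed to compound for 16 hours at 37 °C before detection; 0% = DMSO basal and 100% = 10 µM staurosporine.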 The method in brief:
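Caspase 3/7 activation measured by luminescent aminoluciferin release in primary rat proximal tubule cells after 16 hr compound exposure at 37 °C. AC50 from Hill-fitted concentration-response, scaled between DMSO and 10 uM staurosporine.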

Assay [16] is described as follows: Cell Viability - LYMP2-001 (AID 921).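 Note: series mostly up to about 92 µM; 0% = DMSO only and full inhibition = tetraoctylammonium bromide control wells; nearly all actives have a fitted effect of over 70% in size.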 The method in brief: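 Cellular ATP loss read by luciferase luminescence after 24 h compound exposure at 37 C in complete medium. LYMP2-001 lymphoblastoid cells, 2500/well; qHTS concentration-response data fitted with Hill equation for AC50.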
Assay [17] can be described thus: qHTS Assay for Identification of Small Molecule Agonists for Hypoxia Response Element Signaling Pathway (AID 914; active = well fitted activation curve with a large enough effect in the signal ratio, with a control signal flat, not every such curve was filed as active; the % refers to the signal ratio; note: % of control where 0% means no effect). Particulars: ME-180 (cervical carcinoma) HRE-bla reporter, beta-lactamase ratio, CoCl2, 17 h; activation: hits give high values. The method in brief:
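Reporter activity (beta-lactamase, CCF4 460nm/530nm ratio) in HRE-bla ME-180 cells is recorded after 17 h compound exposure with EC50 CoCl2 at 37 degrees Celsius. AC50 values come from titration data.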

Assay [18] deals with Cytochrome P450 3A4 (Homo sapiens) (UniProt P08684). The assay can be described thus: qHTS Assay for Activators of Cytochrome P450 3A4 (AID 885). Note: nearly all actives have a fitted effect of over 65% in size. An outline of the steps: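 Quantitative HTS format: compounds preincubated with 20nM human CYP3A4 and Luciferin-PPXE substrate at KM, reaction started by NADPH regeneration, stopped after 60 min, luciferase luminescence read 20 min later.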

Assay [19] is described as follows: qHTS Assay for Identification of Small Molecule Antagonists for NFkB Signaling Pathway (AID 895; active = well fitted inhibition curve with a large enough effect in the signal ratio, with a control signal flat, not every such curve was filed as active; the % refers to the signal ratio; note: potency is the fitted concentration of half-maximal effect). An outline of the steps:
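ME-180 NFkB-bla cells (beta-lactamase under NFkB response element), plated overnight, treated with compound then 10 pM TNF alpha (about EC50) for 5 hrs at 37 C. LiveBLAzer FRET read at 460/530 nm emission, 405 nm excitation.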

The structures appear in SMILES notation. “And” between values parts separate entries of the source, which are not always exact repeats. Equal entries are not always repeated. Values without a mark were called inactive. Records with an inconclusive call do not appear. The source made the active and inactive calls. Unless noted, calls come from the whole dose curve; as a rule, active = well fitted curve in the direction sought with a large enough effect; inconclusive = small, poorly fitted or top-dose-only effect, or another doubt; inactive = no such curve, though single readings can be large; an effect the other way counts as inactive or inconclusive.

Muscarinic acetylcholine receptor M1 (Rattus norvegicus), sequence (P08482 whole entry, looked up): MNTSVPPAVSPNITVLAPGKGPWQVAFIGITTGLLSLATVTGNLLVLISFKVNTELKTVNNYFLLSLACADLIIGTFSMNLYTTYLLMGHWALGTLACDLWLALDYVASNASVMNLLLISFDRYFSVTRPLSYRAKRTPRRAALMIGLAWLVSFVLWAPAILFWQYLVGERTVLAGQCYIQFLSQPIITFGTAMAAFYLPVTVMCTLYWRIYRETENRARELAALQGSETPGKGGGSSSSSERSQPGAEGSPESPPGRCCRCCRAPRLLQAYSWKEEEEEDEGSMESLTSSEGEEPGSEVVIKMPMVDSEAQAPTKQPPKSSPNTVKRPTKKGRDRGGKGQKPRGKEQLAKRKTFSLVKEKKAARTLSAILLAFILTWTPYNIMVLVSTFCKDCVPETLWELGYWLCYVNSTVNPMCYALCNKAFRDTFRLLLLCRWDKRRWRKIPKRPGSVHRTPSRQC
Cytochrome P450 3A4 (Homo sapiens), sequence (P08684 whole entry, looked up): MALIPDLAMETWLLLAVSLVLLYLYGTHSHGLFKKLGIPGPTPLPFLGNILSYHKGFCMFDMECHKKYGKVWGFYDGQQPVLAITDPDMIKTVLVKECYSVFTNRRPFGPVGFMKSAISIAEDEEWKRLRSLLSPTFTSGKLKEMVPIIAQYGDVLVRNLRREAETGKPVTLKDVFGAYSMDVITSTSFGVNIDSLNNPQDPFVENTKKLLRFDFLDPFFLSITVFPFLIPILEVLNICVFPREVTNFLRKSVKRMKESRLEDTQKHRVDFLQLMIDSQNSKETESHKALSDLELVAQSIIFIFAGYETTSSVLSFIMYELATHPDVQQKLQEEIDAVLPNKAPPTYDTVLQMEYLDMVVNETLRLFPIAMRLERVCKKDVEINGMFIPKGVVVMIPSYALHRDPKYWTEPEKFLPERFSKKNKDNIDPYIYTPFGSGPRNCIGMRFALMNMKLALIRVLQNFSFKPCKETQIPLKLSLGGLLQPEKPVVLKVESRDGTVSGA
Cytochrome P450 2C9 (Homo sapiens), sequence (P11712 whole entry, looked up): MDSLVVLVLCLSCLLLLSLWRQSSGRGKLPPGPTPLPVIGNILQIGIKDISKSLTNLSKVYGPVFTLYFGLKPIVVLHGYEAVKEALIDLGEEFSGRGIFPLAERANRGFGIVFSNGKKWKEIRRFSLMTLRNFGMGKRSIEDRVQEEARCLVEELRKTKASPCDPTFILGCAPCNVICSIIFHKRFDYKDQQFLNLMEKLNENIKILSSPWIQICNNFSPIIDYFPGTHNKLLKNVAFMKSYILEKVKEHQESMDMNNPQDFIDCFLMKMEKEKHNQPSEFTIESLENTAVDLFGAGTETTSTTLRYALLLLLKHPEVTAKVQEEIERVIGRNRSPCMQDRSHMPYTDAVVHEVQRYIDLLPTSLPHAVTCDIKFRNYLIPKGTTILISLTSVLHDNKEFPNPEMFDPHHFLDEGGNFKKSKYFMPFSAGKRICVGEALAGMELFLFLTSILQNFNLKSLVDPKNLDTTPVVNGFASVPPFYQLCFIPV
Guanine nucleotide-binding protein G(i) subunit alpha-1 (Homo sapiens), sequence (P63096 whole entry, looked up): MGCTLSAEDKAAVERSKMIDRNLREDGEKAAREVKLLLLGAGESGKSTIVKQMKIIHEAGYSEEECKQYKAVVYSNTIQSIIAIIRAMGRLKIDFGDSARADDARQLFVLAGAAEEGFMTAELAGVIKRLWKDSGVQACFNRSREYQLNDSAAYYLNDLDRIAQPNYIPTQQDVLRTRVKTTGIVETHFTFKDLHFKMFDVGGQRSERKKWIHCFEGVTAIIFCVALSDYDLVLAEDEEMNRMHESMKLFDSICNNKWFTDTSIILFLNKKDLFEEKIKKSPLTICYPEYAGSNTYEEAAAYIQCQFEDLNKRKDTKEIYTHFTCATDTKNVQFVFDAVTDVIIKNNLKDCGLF
Pyruvate kinase (Leishmania mexicana), sequence (Q27686 2-499 E452W): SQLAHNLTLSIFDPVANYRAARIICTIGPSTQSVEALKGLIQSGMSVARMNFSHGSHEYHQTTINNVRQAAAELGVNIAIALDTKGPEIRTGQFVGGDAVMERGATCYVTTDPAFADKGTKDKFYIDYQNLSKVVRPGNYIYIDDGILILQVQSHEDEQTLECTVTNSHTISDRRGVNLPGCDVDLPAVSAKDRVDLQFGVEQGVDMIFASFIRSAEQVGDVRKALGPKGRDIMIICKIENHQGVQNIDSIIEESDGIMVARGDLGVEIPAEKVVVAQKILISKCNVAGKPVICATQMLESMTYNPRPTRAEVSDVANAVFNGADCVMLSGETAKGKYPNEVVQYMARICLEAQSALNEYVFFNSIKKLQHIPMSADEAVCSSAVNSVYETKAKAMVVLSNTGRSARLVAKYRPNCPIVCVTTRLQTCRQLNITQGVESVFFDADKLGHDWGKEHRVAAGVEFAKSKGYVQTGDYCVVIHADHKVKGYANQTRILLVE
Cytochrome P450 2D6 (Homo sapiens), sequence (P10635 whole entry, looked up): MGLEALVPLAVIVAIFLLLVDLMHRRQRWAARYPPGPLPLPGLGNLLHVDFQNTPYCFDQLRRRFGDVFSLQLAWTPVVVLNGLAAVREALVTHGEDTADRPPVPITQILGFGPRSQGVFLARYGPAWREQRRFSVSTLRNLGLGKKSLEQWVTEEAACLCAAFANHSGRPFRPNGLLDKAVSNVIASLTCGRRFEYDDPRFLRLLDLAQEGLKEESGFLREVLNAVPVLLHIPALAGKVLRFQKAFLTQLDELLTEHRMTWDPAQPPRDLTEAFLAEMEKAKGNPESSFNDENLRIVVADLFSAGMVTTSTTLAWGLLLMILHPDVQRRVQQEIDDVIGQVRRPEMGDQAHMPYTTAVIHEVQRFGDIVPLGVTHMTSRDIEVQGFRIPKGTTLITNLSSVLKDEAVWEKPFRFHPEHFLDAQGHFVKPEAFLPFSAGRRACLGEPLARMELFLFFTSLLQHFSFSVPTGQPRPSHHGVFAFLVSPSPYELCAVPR

On to `OC(CN1CCC(Cc2ccc(F)cc2)CC1)c1ccc(Cl)cc1` (centres undefined), for which the call in assay [1] and in assay [5] was inactive. In addition, in [2], the Potency entry is “inactive”. For the same compound, the Potency is 0.398 µM (active) in assay [3] and 7.94 µM (active) in [4].
As for `N=c1nc(N2CCCCC2)cc(N)n1O`, the result in assay [1], in assay [9] and in assay [5] was inactive. For the same compound, the Potency result in assay [6], in assay [7], in assay [8], in [10], in assay [3] and in [4] was “inactive” in each case.
`Clc1cccc(Cl)c1NC1=NCCN1`: the compound was classed as inactive in [1], in assay [9] and in assay [5]. In assay [6], the Potency was 7.94 µM (active).
Take `CC(C)NCC(O)COc1ccc(COCCOC(C)C)cc1` (centres undefined): the call in assay [1], in [9] and in assay [5] was inactive. Besides, the Potency entry in assay [2] and in [4] was “inactive” in each case.
Consider `CC(=O)Oc1ccccc1C(=O)O`, for which the outcome in assay [11], in [12], in [13], in assay [14], in assay [15] and in [1] was inactive. Further, the compound was called inactive in [9] and in assay [5]. Also, the Potency entry in assay [6], in assay [2], in assay [7], in [8], in assay [16] and in assay [10] was “inactive” each time.
Turning to `NS(=O)(=O)c1cc2c(cc1Cl)NC=NS2(=O)=O`, the outcome in assay [11], in [12], in [13], in [14], in assay [15] and in assay [1] was inactive. The result in assay [9] and in [5] was inactive. The Potency entry in [8], in [16] and in [10] was “inactive” each time. In assay [17], the activation is 13.9% and 2.11% and -1.51%.
In the case of `Nc1ccc(S(=O)(=O)Nc2ccnn2-c2ccccc2)cc1`, the result in assay [1], in assay [18] and in [5] was inactive. In addition, in assay [19], the Potency is 7.08 µM (active). Besides, the Potency entry in assay [8], in [10] and in assay [4] was “inactive” in each case.
With `CCCC(CCC)C(=O)O`, the compound was called inactive in [12], in [13], in assay [14], in [15], in assay [1] and in assay [9]. In addition, the call in assay [5] was inactive. Further, the Potency entry in assay [2], in [8], in assay [16] and in assay [10] was “inactive” in each case.
For `Nc1nc2ccc(OC(F)(F)F)cc2s1`, the call in assay [1] and in [9] was inactive.
